Results filed as inconclusive are left out. Active and inactive are the calls of the source. The call rests on the fitted dose curve; in most records, active means well fitted curve in the direction sought with a large enough effect; inconclusive means small, poorly fitted or top-dose-only effect, or another doubt; inactive means no such curve, though single readings can be large; an effect the other way counts as inactive or inconclusive.
How the values were obtained:
[1] = Quantitative High-Throughput drug screen in 47 multiple myeloma cell lines against the NCATS MIPE library collection: AMO1_DSMZ cell viability assay (AID 1918927; further: nearly all actives have a fitted effect of over 30% in size)
In short: (§1)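 Viability readout: CellTiter-Glo luminescence following 5 min room-temperature incubation with reagent. Prior exposure: 48 h, 37C, humidified 5% CO2, 500 cells per well.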

[2] = Quantitative High-Throughput drug screen in 47 multiple myeloma cell lines against the NCATS MIPE library collection: ARP1_JJKsccF8 cell viability assay (AID 1918928; further: nearly all actives have a fitted effect of over 40% in size)
In short: (§2)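 Myeloma cells, 500 per well, were exposed to MIPE 4.0 drugs by pin transfer for 48 h at 37 °C, 5% CO2. Viability was read as ATP luminescence with CellTiter-Glo, normalised to DMSO-only (100%) and medium-only (0%) wells.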

[3] = Quantitative High-Throughput drug screen in 47 multiple myeloma cell lines against the NCATS MIPE library collection: ARD_JJKsccE7 cell viability assay (AID 1918929)
In short: as §1

[4] = Quantitative High-Throughput drug screen in 47 multiple myeloma cell lines against the NCATS MIPE library collection: KMM1_JCRB cell viability assay (AID 1918960); further: nearly all actives have a fitted effect of over 30% in size
In short: as §2

[5] = Quantitative High-Throughput drug screen in 47 multiple myeloma cell lines against the NCATS MIPE library collection: KHM11_PLB cell viability assay (AID 1918962); further: nearly all actives have a fitted effect of over 35% in size
In short: (§3)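 CellTiter-Glo luminescence (ATP) after 48 h compound exposure, 37C/5% CO2; 500 cells/well; MIPE 4.0 approved/investigational drugs pinned in; DMSO = 100%, media only = 0% viability.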

[6] = Quantitative High-Throughput drug screen in 47 multiple myeloma cell lines against the NCATS MIPE library collection: JIM3_ECACC cell viability assay (AID 1918963; further: nearly all actives have a fitted effect of over 35% in size)
In short: as §3

[7] = Quantitative High-Throughput drug screen in 47 multiple myeloma cell lines against the NCATS MIPE library collection: JIM1_ECACC cell viability assay (AID 1918964)
In short: as §1

[8] = Quantitative High-Throughput drug screen in 47 multiple myeloma cell lines against the NCATS MIPE library collection: INA6_PLB cell viability assay (AID 1918965; further: nearly all actives have a fitted effect of over 55% in size)
In short: (§4)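 Myeloma cells (500 per well) were exposed to MIPE 4.0 compounds by pin transfer and incubated 48 hours at 37C, 5% CO2. Viability was read as ATP by CellTiter-Glo luminescence, normalised to DMSO (100%) and media-only (0%) wells.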

[9] = Quantitative High-Throughput drug screen in 47 multiple myeloma cell lines against the NCATS MIPE library collection: KMS12BM_JCRB cell viability assay (AID 1918971); further: nearly all actives have a fitted effect of over 35% in size
In short: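 Inhibition of cell viability is measured here. Each line was plated at 500 cells per well, treated with MIPE 4.0 drugs, kept 48 hours at 37C, then assayed for ATP content by CellTiter-Glo luminescence.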

[10] = Quantitative High-Throughput drug screen in 47 multiple myeloma cell lines against the NCATS MIPE library collection: KMS12PE_JCRB cell viability assay (AID 1918972); further: nearly all actives have a fitted effect of over 30% in size
In short: as §4

[11] = Quantitative High-Throughput drug screen in 47 multiple myeloma cell lines against the NCATS MIPE library collection: KMS21BM_JCRB cell viability assay (AID 1918974); conditions: ATP luminescence, 48 h; viability: at 45.8 µM (top of the series) unless noted
In short: as §1

[12] = Quantitative High-Throughput drug screen in 47 multiple myeloma cell lines against the NCATS MIPE library collection: Karpas620_DSMZ cell viability assay (AID 1918959); further: nearly all actives have a fitted effect of over 30% in size
In short: as §3

[13] = Quantitative High-Throughput drug screen in 47 multiple myeloma cell lines against the NCATS MIPE library collection: Karpas417_ECACC cell viability assay (AID 1918961); conditions: Karpas417 myeloma viability, CellTiter-Glo ATP luminescence, 48 h; viability (% of DMSO): at 45.8 µM (top of the series)
In short: as §4

[14] = Quantitative High-Throughput drug screen in 47 multiple myeloma cell lines against the NCATS MIPE library collection: H1112_PLB cell viability assay (AID 1918967; further: nearly all actives have a fitted effect of over 30% in size)
In short: as §1

[15] = Quantitative High-Throughput drug screen in 47 multiple myeloma cell lines against the NCATS MIPE library collection: Karpas25_ECACC cell viability assay (AID 1918968; further: nearly all actives have a fitted effect of over 35% in size)
In short: as §1

[16] = Quantitative High-Throughput drug screen in 47 multiple myeloma cell lines against the NCATS MIPE library collection: KMS27_JCRB cell viability assay (AID 1918970); further: nearly all actives have a fitted effect of over 30% in size
In short: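 Myeloma cells (500 per well) were exposed to MIPE 4.0 compounds for 48 h at 37 °C, 5% CO2; viability was read as ATP luminescence with CellTiter-Glo, normalized to DMSO-only (100%) and media-only (0%) wells.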

[17] = Quantitative High-Throughput drug screen in 47 multiple myeloma cell lines against the NCATS MIPE library collection: KMS20_JCRB cell viability assay (AID 1918973); further: nearly all actives have a fitted effect of over 45% in size
In short: as §1

Measured: Potency
Potency means the concentration at half of the fitted maximal effect.

COc1ccc2c(c1)CC[C@@H](CN(C)CC(=O)O)[C@H]2c1ccccc1
active: [1] 590 nM | [2] 3.32 µM | [3] 1.32 µM | [4] 1.32 µM | [5] 662 nM | [6] 1.66 µM | [7] 372 nM | [8] 2.96 µM | [9] 2.09 µM | [10] 1.05 µM | [11] 5.26 µM

CNC(=O)c1ccc(N2C(=S)N(c3cnc(C#N)c(C(F)(F)F)c3)C(=O)C23CCC3)cc1F
active: [1] 332 nM | [3] 2.09 µM | [12] 2.35 µM | [4] 2.09 µM | [13] 1.05 µM | [5] 2090 nM | [6] 2.96 µM | [7] 1870 nM | [8] 2.09 µM | [14] 833 nM | [15] 743 nM | [16] 4.69 µM | [9] 13.2 µM | [10] 2.96 µM | [17] 2.35 µM
